The values that follow come from PubChem BioAssay (NCI).

The structures appear in SMILES notation. Compounds without any hit were thinned out: in the full panel of roughly 79,000, 15% have a hit. Unmarked numbers belong to inactive results. Active and inactive are the calls of the source. Cut-off read from the data, not from the text of the source: active = growth inhibition above about 70%; inactive = the rest.

This test in a line: NCI Yeast Anticancer Drug Screen. Data for the sgs1 mgt1 strain (AID 161).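 Note: 0% = growth of cultures given vehicle only.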 The following applies: S. cerevisiae sgs1 mgt1 strain, at 50.0 µM (retest, dose inferred, filed as 5.0), stronger effect = higher value. The method in brief:
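Growth of a repair-deficient yeast mutant was monitored after compound treatment and expressed as inhibition relative to vehicle-treated cultures.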
On to `CCC(c1ccc(OC)cc1)C(O)(CC)c1ccc(OC)cc1` (stereo not drawn), for which the growth inhibition is 98% (active). Turning to `Cc1c(Cl)c(S(N)(=O)=O)cc2c1NC=NS2(=O)=O`, the growth inhibition is -14%. `CCCCCCCCNc1ncnc2c1cnn2C`: the growth inhibition is 85% (active).

For the compound `Cc1cc(N)c(C)c2c1[nH]c1ccc(Br)cc12`, the growth inhibition was 98% (active). Under `C(=C\c1cnnc2ccccc12)/c1ccco1` stands 39%; under `Cc1cc(N(CCCCl)CCCCl)ccc1C=Nc1cccc(Cl)c1`, 65%.

Consider `CCC[CH2][Sn]([CH2]CCC)([O]C(=O)c1cc(F)ccc1F)[O]C(=O)c1cc(F)ccc1F`, for which the growth inhibition is 33%. As to `O=[N+]([O-])c1ccc(N2N=NC(CN3CCOCC3)C2N2CCOCC2)cc1` (stereo not drawn), the growth inhibition is 56%.

Take `O=CC(I)=C(c1ccccc1)c1ccccc1`: the growth inhibition is 9%. Under `CCC/C(=N\O)S(=O)(=O)c1ccc(NN=O)nc1` stands -11%; under `COc1cc(Cc2n[nH]c(=S)n2-c2ccccc2)c(S(N)(=O)=O)cc1OC`, -16%. For `CC(=O)Nc1ccc(C(C)(C)c2ccc(C)cc2)cc1` the value was 96% (active). Under `CC(C)=NOc1ccc([N+](=O)[O-])cc1[N+](=O)[O-]` stands 84% (active). `CC(=O)Nc1ccc2c(c1)C(S)c1ccccc1-2` (stereo not drawn): the growth inhibition was 53%. Under `CCN1CC(=O)N(C)C1=S` stands -11%.

As to `[O-][n+]1c(-c2ccccc2)c(Cl)c(-c2ccccc2)n1O`, the growth inhibition is 92% (active). Under `CCCCCCCCCCCCCCCCN(C)c1ccc(S(=O)(=O)O)cc1[N+](=O)[O-]` stands 62%; under `Cc1ccc2c(c1)-c1c(c3c(c4c1-c1cc(C)ccc1CC4)C(=O)OC3=O)CC2`, 59%.
